From the supplement of paper PMC7411054

How the values were obtained:
Details in all cases: treatment time: 24 h
[1] = tested on: A549-CANX-COX4; experiment: lowest phenotypically active concentration; higher = less potent
Method in brief: (§1)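 Each of fifteen gene-edited A549, HepG2 and WPMY1 reporter lines, marked with BFP for segmentation and GFP and RFP/FusionRed, was treated in four wells at 0.3, 1, 3 or 9 µM for 24 h prior to live imaging. Normalisation of per-well live-cell features used solvent control wells. Deviation needed ≥3 of 4 wells beyond the 95th percentile of control Euclidean distances, and reproducibility needed a median replicate Pearson correlation above the 95th percentile of non-replicates. Both were required for phenotypic activity.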

[2] = tested on: A549-TP53BP1-CLTA; experiment: as above
Method in brief: as §1

[3] = tested on: HepG2-ACTB-RAB5A; experiment: as above
Method in brief: as §1

[4] = tested on: HepG2-CANX-COX4; experiment: as above
Method in brief: as §1

[5] = tested on: HepG2-GM130-SQSTM1; experiment: as above
Method in brief: as §1

[6] = tested on: HepG2-TP53BP1-CLTA; experiment: as above
Method in brief: as §1

[7] = tested on: HepG2-TUBA1B-RELA; experiment: as above
Method in brief: as §1

[8] = tested on: WPMY1-ACTB-RAB5A; experiment: as above
Method in brief: as §1

[9] = tested on: WPMY1-CANX-COX4; experiment: as above
Method in brief: as §1

[10] = tested on: WPMY1-GM130-SQSTM1; experiment: as above
Method in brief: as §1

[11] = tested on: WPMY1-TP53BP1-CLTA; experiment: as above
Method in brief: as §1

[12] = tested on: WPMY1-TUBA1B-RELA; experiment: as above
Method in brief: as §1

[13] = tested on: A549-CANX-COX4; experiment: phenotypically active (imaging signature differs from DMSO and reproducible) at any of 0.3-9 uM (binary (1 = active, 0 = inactive)); higher = active
Method in brief: as §1

[14] = tested on: A549-TP53BP1-CLTA; experiment: as above
Method in brief: as §1

[15] = tested on: HepG2-ACTB-RAB5A; experiment: as above
Method in brief: as §1

[16] = tested on: HepG2-CANX-COX4; experiment: as above
Method in brief: as §1

[17] = tested on: HepG2-GM130-SQSTM1; experiment: as above
Method in brief: as §1

[18] = tested on: HepG2-TP53BP1-CLTA; experiment: as above
Method in brief: as §1

[19] = tested on: HepG2-TUBA1B-RELA; experiment: as above
Method in brief: as §1

[20] = tested on: WPMY1-ACTB-RAB5A; experiment: as above
Method in brief: as §1

[21] = tested on: WPMY1-CANX-COX4; experiment: as above
Method in brief: as §1

[22] = tested on: WPMY1-GM130-SQSTM1; experiment: as above
Method in brief: as §1

[23] = tested on: WPMY1-TP53BP1-CLTA; experiment: as above
Method in brief: as §1

[24] = tested on: WPMY1-TUBA1B-RELA; experiment: as above
Method in brief: as §1

COc1cc2c(NC3CCN(C(C)C)CC3)nc(C3CCCCC3)nc2cc1OCCCN1CCCC1
active: phenotypically active [13] 1 | phenotypically active [14] 1 | phenotypically active [15] 1 | phenotypically active [16] 1 | phenotypically active [17] 1 | phenotypically active [18] 1 | phenotypically active [19] 1 | phenotypically active [20] 1 | phenotypically active [21] 1 | phenotypically active [22] 1 | phenotypically active [23] 1 | phenotypically active [24] 1
1 µM: lowest phenotypically active concentration [3] | lowest phenotypically active concentration [5] | lowest phenotypically active concentration [6] | lowest phenotypically active concentration [8] | lowest phenotypically active concentration [9] | lowest phenotypically active concentration [11] | lowest phenotypically active concentration [12]
3 µM: lowest phenotypically active concentration [1] | lowest phenotypically active concentration [2] | lowest phenotypically active concentration [4]
≤ 0.3 µM: lowest phenotypically active concentration [7] | lowest phenotypically active concentration [10]

CCN(CC)CCOC(=O)C1(C2CCCCC2)CCCCC1 [dicycloverine]
inactive: phenotypically active [13] 0 | phenotypically active [14] 0 | phenotypically active [15] 0 | phenotypically active [16] 0 | phenotypically active [17] 0 | phenotypically active [18] 0 | phenotypically active [19] 0 | phenotypically active [20] 0 | phenotypically active [21] 0 | phenotypically active [22] 0 | phenotypically active [23] 0 | phenotypically active [24] 0

Clc1ccc2nsnc2c1NC1=NCCN1 [tizanidine]
inactive: phenotypically active [13] 0 | phenotypically active [14] 0 | phenotypically active [15] 0 | phenotypically active [16] 0 | phenotypically active [17] 0 | phenotypically active [18] 0 | phenotypically active [19] 0 | phenotypically active [20] 0 | phenotypically active [21] 0 | phenotypically active [22] 0 | phenotypically active [23] 0 | phenotypically active [24] 0

C/C(=C/c1ccc(C(=O)O)cc1)c1ccc2c(c1)C(C)(C)CCC2(C)C
3 µM: lowest phenotypically active concentration [10] | lowest phenotypically active concentration [11]
inactive: phenotypically active [13] 0 | phenotypically active [14] 0 | phenotypically active [15] 0 | phenotypically active [16] 0 | phenotypically active [17] 0 | phenotypically active [18] 0 | phenotypically active [19] 0 | phenotypically active [20] 0 | phenotypically active [24] 0
9 µM: lowest phenotypically active concentration [9]
active: phenotypically active [21] 1 | phenotypically active [22] 1 | phenotypically active [23] 1

CCN1CCN(C(c2cccnc2)c2cc(Cl)c3cccnc3c2O)CC1 (centres undefined)
9 µM: lowest phenotypically active concentration [3] | lowest phenotypically active concentration [4] | lowest phenotypically active concentration [5] | lowest phenotypically active concentration [6] | lowest phenotypically active concentration [7] | lowest phenotypically active concentration [8] | lowest phenotypically active concentration [9] | lowest phenotypically active concentration [11]
3 µM: lowest phenotypically active concentration [1] | lowest phenotypically active concentration [2]
inactive: phenotypically active [22] 0 | phenotypically active [24] 0
active: phenotypically active [13] 1 | phenotypically active [14] 1 | phenotypically active [15] 1 | phenotypically active [16] 1 | phenotypically active [17] 1 | phenotypically active [18] 1 | phenotypically active [19] 1 | phenotypically active [20] 1 | phenotypically active [21] 1 | phenotypically active [23] 1

CCOc1cc(N2CCC(O)CC2)ccc1Nc1ncc2c(n1)N(C)c1ccccc1C(=O)N2C
active: phenotypically active [13] 1 | phenotypically active [14] 1 | phenotypically active [15] 1 | phenotypically active [16] 1 | phenotypically active [17] 1 | phenotypically active [18] 1 | phenotypically active [19] 1 | phenotypically active [20] 1 | phenotypically active [21] 1 | phenotypically active [22] 1 | phenotypically active [23] 1 | phenotypically active [24] 1
3 µM: lowest phenotypically active concentration [3] | lowest phenotypically active concentration [4] | lowest phenotypically active concentration [5] | lowest phenotypically active concentration [7] | lowest phenotypically active concentration [8] | lowest phenotypically active concentration [9] | lowest phenotypically active concentration [10] | lowest phenotypically active concentration [11]
9 µM: lowest phenotypically active concentration [1] | lowest phenotypically active concentration [2] | lowest phenotypically active concentration [6] | lowest phenotypically active concentration [12]

CCN1CCN(c2cc(-c3ccc(F)cc3)c3c(n2)CCCCCC3)CC1 [blonanserin]
3 µM: lowest phenotypically active concentration [6] | lowest phenotypically active concentration [7]
inactive: phenotypically active [13] 0 | phenotypically active [21] 0 | phenotypically active [22] 0
9 µM: lowest phenotypically active concentration [2] | lowest phenotypically active concentration [3] | lowest phenotypically active concentration [4] | lowest phenotypically active concentration [5] | lowest phenotypically active concentration [8] | lowest phenotypically active concentration [11] | lowest phenotypically active concentration [12]
active: phenotypically active [14] 1 | phenotypically active [15] 1 | phenotypically active [16] 1 | phenotypically active [17] 1 | phenotypically active [18] 1 | phenotypically active [19] 1 | phenotypically active [20] 1 | phenotypically active [23] 1 | phenotypically active [24] 1

COc1ccc2c(Oc3ccc(NC(=O)c4c(C)n(CC(C)(C)O)n(-c5ccccc5)c4=O)nc3)ccnc2c1
9 µM: lowest phenotypically active concentration [4] | lowest phenotypically active concentration [5] | lowest phenotypically active concentration [6] | lowest phenotypically active concentration [7]
active: phenotypically active [16] 1 | phenotypically active [17] 1 | phenotypically active [18] 1 | phenotypically active [19] 1
inactive: phenotypically active [13] 0 | phenotypically active [14] 0 | phenotypically active [15] 0 | phenotypically active [20] 0 | phenotypically active [21] 0 | phenotypically active [22] 0 | phenotypically active [23] 0 | phenotypically active [24] 0

Cc1nc(NC(=O)N2CCC[C@H]2C(N)=O)sc1-c1csc(C(C)(C)C)n1
9 µM: lowest phenotypically active concentration [2] | lowest phenotypically active concentration [9]
active: phenotypically active [14] 1 | phenotypically active [15] 1 | phenotypically active [16] 1 | phenotypically active [17] 1 | phenotypically active [18] 1 | phenotypically active [19] 1 | phenotypically active [21] 1 | phenotypically active [23] 1
3 µM: lowest phenotypically active concentration [3] | lowest phenotypically active concentration [4] | lowest phenotypically active concentration [5] | lowest phenotypically active concentration [6] | lowest phenotypically active concentration [7] | lowest phenotypically active concentration [11]
inactive: phenotypically active [13] 0 | phenotypically active [20] 0 | phenotypically active [22] 0 | phenotypically active [24] 0

O=C(c1ccc(C(=O)N2CCC(N3CCCC3)CC2)c(Nc2ccccc2)c1)N1CCC(N2CCCC2)CC1
inactive: phenotypically active [13] 0 | phenotypically active [14] 0 | phenotypically active [15] 0 | phenotypically active [16] 0 | phenotypically active [18] 0 | phenotypically active [19] 0 | phenotypically active [20] 0 | phenotypically active [21] 0 | phenotypically active [22] 0 | phenotypically active [23] 0 | phenotypically active [24] 0
9 µM: lowest phenotypically active concentration [5]
active: phenotypically active [17] 1

CN1CCN(C2=Nc3cc(Cl)ccc3Nc3ccccc32)CC1 [clozapine]
9 µM: lowest phenotypically active concentration [10]
active: phenotypically active [22] 1
inactive: phenotypically active [13] 0 | phenotypically active [14] 0 | phenotypically active [15] 0 | phenotypically active [16] 0 | phenotypically active [17] 0 | phenotypically active [18] 0 | phenotypically active [19] 0 | phenotypically active [20] 0 | phenotypically active [21] 0 | phenotypically active [23] 0 | phenotypically active [24] 0

CC(C)NCC(O)COc1cccc2ccccc12 (centres undefined) [propranolol]
inactive: phenotypically active [13] 0 | phenotypically active [14] 0 | phenotypically active [15] 0 | phenotypically active [16] 0 | phenotypically active [17] 0 | phenotypically active [18] 0 | phenotypically active [19] 0 | phenotypically active [20] 0 | phenotypically active [21] 0 | phenotypically active [22] 0 | phenotypically active [23] 0 | phenotypically active [24] 0

Nc1ccn([C@@H]2O[C@H](CO)[C@@H](O)C2(F)F)c(=O)n1 [gemcitabine]
active: phenotypically active [13] 1 | phenotypically active [14] 1 | phenotypically active [15] 1 | phenotypically active [16] 1 | phenotypically active [17] 1 | phenotypically active [18] 1 | phenotypically active [19] 1 | phenotypically active [20] 1 | phenotypically active [21] 1 | phenotypically active [22] 1 | phenotypically active [23] 1 | phenotypically active [24] 1
≤ 0.3 µM: lowest phenotypically active concentration [1] | lowest phenotypically active concentration [2] | lowest phenotypically active concentration [3] | lowest phenotypically active concentration [4] | lowest phenotypically active concentration [5] | lowest phenotypically active concentration [6] | lowest phenotypically active concentration [7] | lowest phenotypically active concentration [8] | lowest phenotypically active concentration [9] | lowest phenotypically active concentration [10] | lowest phenotypically active concentration [11] | lowest phenotypically active concentration [12]

CCN1CCN(c2ccc(Nc3cc(N(C)C(=O)Nc4c(Cl)c(OC)cc(OC)c4Cl)ncn3)cc2)CC1
active: phenotypically active [20] 1 | phenotypically active [22] 1
9 µM: lowest phenotypically active concentration [8] | lowest phenotypically active concentration [10]
inactive: phenotypically active [13] 0 | phenotypically active [14] 0 | phenotypically active [15] 0 | phenotypically active [16] 0 | phenotypically active [17] 0 | phenotypically active [18] 0 | phenotypically active [19] 0 | phenotypically active [21] 0 | phenotypically active [23] 0 | phenotypically active [24] 0

CC(C)CCN1c2nc(Nc3cc(F)c(O)c(F)c3)ncc2N(C)C(=O)C1C (centres undefined)
inactive: phenotypically active [13] 0
3 µM: lowest phenotypically active concentration [2] | lowest phenotypically active concentration [3] | lowest phenotypically active concentration [4] | lowest phenotypically active concentration [6] | lowest phenotypically active concentration [7] | lowest phenotypically active concentration [8] | lowest phenotypically active concentration [9] | lowest phenotypically active concentration [12]
1 µM: lowest phenotypically active concentration [5]
≤ 0.3 µM: lowest phenotypically active concentration [10] | lowest phenotypically active concentration [11]
active: phenotypically active [14] 1 | phenotypically active [15] 1 | phenotypically active [16] 1 | phenotypically active [17] 1 | phenotypically active [18] 1 | phenotypically active [19] 1 | phenotypically active [20] 1 | phenotypically active [21] 1 | phenotypically active [22] 1 | phenotypically active [23] 1 | phenotypically active [24] 1

Cc1ccccc1N1C(=O)c2cc(S(N)(=O)=O)c(Cl)cc2NC1C (centres undefined) [metolazone]
inactive: phenotypically active [13] 0 | phenotypically active [14] 0 | phenotypically active [15] 0 | phenotypically active [16] 0 | phenotypically active [17] 0 | phenotypically active [18] 0 | phenotypically active [19] 0 | phenotypically active [20] 0 | phenotypically active [21] 0 | phenotypically active [22] 0 | phenotypically active [23] 0 | phenotypically active [24] 0

Nc1ccn([C@@H]2O[C@H](CO)[C@@H](O)[C@H]2O)c(=O)n1 [Cytidine]
inactive: phenotypically active [13] 0 | phenotypically active [14] 0 | phenotypically active [15] 0 | phenotypically active [16] 0 | phenotypically active [17] 0 | phenotypically active [18] 0 | phenotypically active [19] 0 | phenotypically active [20] 0 | phenotypically active [21] 0 | phenotypically active [22] 0 | phenotypically active [23] 0 | phenotypically active [24] 0
